# HCMV inh – blocks human cytomegalovirus replication; HFF cells, HCMV-luciferase reporter, 72 h; hits give low values; 410,000 compounds, 4.5% hits; activity change, negative = inhibition, % at 57.5 µM; in the data active means activity change below about -60%; inconclusive means no clear call, values can overlap the other calls; inactive means above about -39%
#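 HFF cells seeded 16 h at 37C, treated with compounds, infected with luciferase-reporter HCMV at MOI 1 PFU/cell; luciferase read at 72 h post infection, normalized to buffer-only and Salinomycin controls.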
# FMDV antiviral – blocks foot and mouth disease virus; FMDV antiviral cell-based qHTS; Potency, µM (titrated, usually from 57.9 µM), without a hit: at the top dose activity change, negative = inhibition, most hits filed as inhibitors; 410,000 compounds, 1.2% hits; AID 1159524; calls by dose curve; tested in HEK293T cells; further: read-out not given here; potency means the concentration at half of the fitted maximal effect; nearly all actives have a fitted effect of over 45% in size
# HCV inh – blocks hepatitis C virus; AID 651820; Huh7.5.1 HCVcc-Cre infection, luciferase reporter, 44 h; 340,000 compounds, 3.4% hits; Potency, µM (top dose mostly 41.8 µM), for inactives: top-dose activity change, negative = inhibition, most hits filed as inhibitors; further: potency means the concentration at half of the fitted maximal effect
#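 Infectious HCVcc-Cre (~0.5 moi) was added to cells just after compound, with cells seeded 4 h earlier at 1,000 per well. Luciferase activity after 44 h culture reported infection; substrate was incubated 15 min at room temperature before reading.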
# AmpC detergent – inhibitors of E. coli AmpC beta-lactamase with detergent. AID 485294. 370,000 compounds, 0.041% hits. P00811. AmpC hydrolysis of nitrocefin, absorbance 480 nm, 0.01% Triton. Potency, µM (doses to about 114 µM), for inactives: at the top dose activity change, negative = inhibition, most hits filed as inhibitors;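 further: potency means the concentration at half of the fitted maximal effect; 0% = no-compound wells and -100% = no-enzyme wells; nearly all actives have a fitted effect of over 25% in size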
# Target sequence (P00811 whole entry, looked up): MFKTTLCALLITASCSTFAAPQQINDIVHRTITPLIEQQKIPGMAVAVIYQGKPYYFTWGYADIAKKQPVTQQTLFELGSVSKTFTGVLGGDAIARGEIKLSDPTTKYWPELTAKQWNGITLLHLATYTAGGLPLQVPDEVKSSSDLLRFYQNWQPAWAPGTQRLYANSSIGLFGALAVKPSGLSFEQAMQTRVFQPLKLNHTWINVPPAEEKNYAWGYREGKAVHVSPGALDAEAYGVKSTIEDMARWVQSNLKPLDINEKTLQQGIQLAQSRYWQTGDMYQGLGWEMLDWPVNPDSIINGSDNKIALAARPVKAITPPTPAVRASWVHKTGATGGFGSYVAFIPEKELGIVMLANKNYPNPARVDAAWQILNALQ
#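 20 mM phosphate pH 7.0 + 0.01% (detergent screen) or 0.0001% Triton X-100; 5.3 nM AmpC reagent; cpd preinc 15 min RT; nitrocefin (800 uM stock) to start; A480 q20 s × 4 min; Activity was normalised to no-enzyme and no-compound control wells.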
# AmpC no deterg – inhibitors of E. coli AmpC beta-lactamase without detergent; P00811; AmpC nitrocefin hydrolysis, absorbance 480 nm, 0.0001% Triton; Potency, µM (highest dose often 57.1 µM), inactives show top-dose activity change, negative = inhibition, hits mostly inhibitors; 330,000 compounds, 0.52% hits;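 further: potency means the concentration at half of the fitted maximal effect; plate controls were no compound for no effect and no enzyme for full effect; nearly all actives have a fitted effect of over 20% in size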
#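 AmpC (5.3 nM in the dispensed reagent) in 20 mM phosphate pH 7.0 with 0.01% (detergent screen) or 0.0001% Triton X-100 was preincubated with compounds for 15 min at room temperature. Nitrocefin was then added from an 800 uM solution, and hydrolysis was followed at 480 nm.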
# * marks the source's active call; other numbers are inactive results; ? = inconclusive; . = no result given; ! = not confirmed by another sample; [ ] = dose if it differs, or a comment. Sampled rows, rich in hits. Any-hit rate of the full collection: about 7.3%. Unless noted, the call rests on the fitted dose curve; in most records, active means well fitted curve in the direction sought with a large enough effect; inconclusive means small, poorly fitted or top-dose-only effect, or another doubt; inactive means no such curve, though single readings can be large; an effect the other way counts as inactive or inconclusive. Unless noted, on the % scale 0 is the no-effect control and ±100 the full control effect.
SMILES,HCMV inh,FMDV antiviral,HCV inh,AmpC detergent,AmpC no deterg
O=C(NCc1cccs1)C(=O)NCC(c1ccco1)N1CCN(c2ccccc2F)CC1 (stereo not drawn),0,-15%,11µM*,?,-37%
CCCN1CCN(C(=O)Cn2c(-c3cccs3)cc3ccccc32)CC1,12,-8%,.,1%,.
Cc1ccc2c(c1)cc(C(=O)Nc1ccccc1C)n2C,38,22%,.,-2%,.
O=C(c1cc(-c2ccco2)on1)N1CCN(c2ccccc2)CC1,11,-13%,?,-7%,3.2µM*
c1ccc2c(CCNc3ncnc4nc[nH]c34)c[nH]c2c1,?,?,7.1µM*,-11%,-43%
O=C(OCCN1CCN(c2ncc(C(F)(F)F)cc2Cl)CC1)c1ccc(Cl)cc1,-9,-6%,13%,-15%,16%
O=C(N/C(=C/c1cccs1)C(=O)N1CCCCCC1)c1ccccc1,-98*,63%,15%,-13%,-10%
CCC(C)(C)C1CCC2(CC1)NC(=O)N(CC(=O)N(C)CC(=O)Nc1ccccc1C(F)(F)F)C2=O (stereo not drawn),-28,?,?,3%,18%
CSc1ncccc1C(=O)OCC(=O)NC1CCCCC1,-37,44%,5%,3%,-6%
CNC(=S)N/N=C/c1cc(C)n(-c2ccc(Cl)c(Cl)c2)c1C,-68*,0%,?,-11%,-52%
CCOc1ccccc1C(=O)Nc1nnc(CC)s1,33,6%,11µM*,0%,-2%
COc1ccc(-c2c(C)nc3c(-c4ccsc4)cnn3c2N)cc1,63,22%,-5%,-1%,-7%
Cc1ccc(Sc2ccc(NC(=O)CCl)cc2)cc1C,27,28µM*,?,0%,-18%
COc1ccc(C2c3c(oc4ccc(Cl)cc4c3=O)C(=O)N2CCCN(C)C)cc1OC (stereo not drawn),-17,-5%,.,6%,.
O=C(CSc1ncnc2c1cnn2-c1ccccc1Cl)N1CCN(C(=O)c2ccco2)CC1,24,35µM*,-25%,?,48%
CN(CC(=O)Nc1ccccc1C(F)(F)F)C(=O)CSc1nc(N)cc(N)n1,9,-12%,-1%,1%,-32%
Cc1ccc(CS(=O)(=O)Cc2ccc(C(=O)NC3CCCCCC3)o2)cc1,4,-20%,-11%,2%,16%
O=C(/C=C/c1ccc(OC(F)F)cc1)Nc1cccc(S(=O)(=O)NC2=NCCCCC2)c1,-69*,?,?,0%,-35%
CC[n+]1c(/C=C/C=C/c2ccc(N(C)C)cc2)sc2ccccc21,-110*,?,2.8µM*,8%,-4%
Cc1ccc(CSc2ccc3nnc(-c4ccccn4)n3n2)cc1,0,?,10%,0%,34%
O=C(N[C@@H]1c2ccccc2C2(CCN(Cc3c(O)ccc4ccccc34)CC2)[C@H]1O)c1ccccc1,.,13%,.,.,.
Cc1ccc(C)c(NC(=O)CSc2cn(CC(=O)N3CCCCC3)c3ccccc23)c1,?,4%,.,-1%,.
CCc1cccc(CC)c1N1C(=O)CSCC1=O,25,-2%,.,.,.
CC1(C)Cc2c(c(N3CCOCC3)nc3sc4c(NN)ncnc4c23)CS1,-88*,-5%,?,1%,-39%
COc1cc(/C=C(/C#N)C(=O)Nc2cc(C(F)(F)F)ccc2Cl)ccc1OCC(=O)Nc1cccc(C(F)(F)F)c1,33,1%,-6%,.,.
SMILES,HCMV inh,FMDV antiviral,HCV inh,AmpC detergent,AmpC no deterg
CC12CC(c3ccccc3O1)N(C(=O)c1ccco1)C(=S)N2c1ccc(F)cc1 (stereo not drawn),59,0%,2.8µM*,-5%,-22%
O=c1c2ccccc2nc(-c2cccs2)n1-c1ccccc1,2,-26%,4%,-2%,-17%
Cn1c(NC(=O)c2ccccc2C(F)(F)F)cc(=O)n(C)c1=O,-66*,-18%,10%,?,-6%
CCn1nc(C)c(CN2Cc3ccccc3OC(c3ccccc3OC)C2)c1C (stereo not drawn),.,0%,.,.,.
O=C(/C=C/c1cccc([N+](=O)[O-])c1)n1cnc2ccccc21,-99*,14µM*,?,0%,-16%
CCNC(=S)Nc1cccc([N+](=O)[O-])c1,.,.,5%,-4%,-5%
COc1ccc(CN2CCc3nnc(CCc4ccccc4)n3CC2)c(OC)c1C,.,-10%,.,.,.
Cc1nc(NC(=O)c2ccccc2)sc1-c1csc(Nc2ccc(Cl)cc2)n1,.,.,.,?,31%
COc1ccc(-c2csc(N3C(=O)C4C5c6ccccc6C(c6ccccc65)C4C3=O)n2)cc1 (stereo not drawn),-62*,-13%,8%,-6%,-15%
CC(C)(C)c1ccc(C(=O)Nc2ccccc2NC(=O)c2ccco2)cc1,-20,-19%,13µM*,0%,-14%
COC(=O)Nc1nc2ccc(C(=O)c3cccs3)cc2[nH]1,-75*,20%,-8%,.,.
O=C(CCl)Nc1cccc(S(=O)(=O)NC2=NCCC2)c1,-100*,-25%,13µM*,-10%,-15%
COCCNCCCOc1ccc(Cl)cc1Br,-18,-18%,-1%,-9%,10%
O=S(=O)(Nc1cccc(-c2ccc(N3CCCCCC3)nn2)c1)c1ccccc1Cl,-76*,7%,11µM*,-11%,2.5µM*
CCOC(=O)c1cc2c(=O)n3ccccc3nc2n(C(C)C)c1=NC(=O)c1c(-c2c(F)cccc2Cl)noc1C,-90*!,-16%,2µM*,?,-6%
COc1ccc(N2CCN(c3ccc(N4C(=O)CC(C)C4=O)cc3[N+](=O)[O-])CC2)cc1 (stereo not drawn),-90*,?,-17%,4%,91%
O=C(NC1CCCC1)C(c1ccccn1)N(C(=O)c1csnn1)c1ccccc1Cl (stereo not drawn),-66*,14%,13%,-1%,6%
CN(C)CCNC(=O)c1ccccc1-c1ccccc1,16,-3%,-8%,0%,-12%
Cc1ccc(S(=O)(=O)CCSc2nc(C)cc(C(F)(F)F)c2C#N)cc1,-71*,?,?,0%,-22%
COC(=O)C1CN(C(=O)COc2ccc(Cl)cc2C)c2ccccc2O1 (stereo not drawn),-61*,3%,5%,-10%,17%
O=C1COc2ccc(S(=O)(=O)CCC(=O)N3CCN(c4cccc(C(F)(F)F)c4)CC3)cc2N1,-68*,?,?,-3%,80%
CCCCNc1c(-c2ccc(OC)c(Sc3ccc(OC)cc3)c2)nc2cnccn12,21,?,?,.,122%
COC(=O)c1[nH]c2c(c1C)C(=O)CC(c1cccs1)C2 (stereo not drawn),-76*,-4%,?,3%,-20%
COc1ccc(-c2noc(-c3ccccc3C(=O)Nc3cccc(OC)c3)n2)cc1,-36,-15%,?,-11%,-16%
CCC(CN(C)C)Oc1cc(NCc2ccccc2)c2ncn(C(C)C)c2c1 (stereo not drawn),.,-15%,?,.,76%
